Measurements published in PubChem BioAssay (EPA / NIEHS).
Several values for one entry are separate records, joined by “and”; a condition that tells them apart may be missing. Equal values may be shown once. Where a structure was tested more than once in an assay, its records may differ in their call. Activity calls are given as the source filed them. How the source made its calls: active means hit-call score of the fitted dose curve at least 0.9, where 1 is the maximum; inactive means score below 0.9.

Legend:
[1] = biological target: Transcription factor E2F1 (Homo sapiens) (UniProt Q01094); experiment: ATG_E2F_CIS: Attagene CIS-FACTORIAL HepG2 Assay for human E2F Transcription Factor 1 (AID 2282935); conditions: HepG2 Attagene cis-reporter, E2F reporter RNA transcripts; actives raise or lower the signal
Sequence of Transcription factor E2F1 (Homo sapiens) (Q01094 whole entry, looked up): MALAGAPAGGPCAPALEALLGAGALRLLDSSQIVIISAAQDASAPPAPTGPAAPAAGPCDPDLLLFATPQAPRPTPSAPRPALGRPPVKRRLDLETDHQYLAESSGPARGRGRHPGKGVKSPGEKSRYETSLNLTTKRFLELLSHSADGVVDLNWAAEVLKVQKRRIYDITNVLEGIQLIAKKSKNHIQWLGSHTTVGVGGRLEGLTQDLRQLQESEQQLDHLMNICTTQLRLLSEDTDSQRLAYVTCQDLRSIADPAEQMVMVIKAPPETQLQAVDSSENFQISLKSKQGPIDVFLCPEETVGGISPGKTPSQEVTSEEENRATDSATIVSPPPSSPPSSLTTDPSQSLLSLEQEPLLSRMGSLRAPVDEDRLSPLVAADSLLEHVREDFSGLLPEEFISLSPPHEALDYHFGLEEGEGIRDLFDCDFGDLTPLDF
Procedure, shortened: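 Measures reporter transcript levels via RT-PCR with capillary electrophoresis detection in HepG2 cells harboring cis-regulated reporter units; 24 h post-dose; bidirectional curve fitting with DMSO as baseline.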

[2] = ATG_M_61_CIS: Attagene CIS-FACTORIAL HepG2 Assay for M61 Transcription Factor (Internal Marker) (AID 2282937); conditions: HepG2 Attagene CIS-FACTORIAL M61 internal marker reporter; actives raise or lower the signal
Procedure, shortened: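 HepG2 cells transiently transfected with multiplexed cis-promoter reporter units reporting endogenous transcription factor activity, measured 24 h after dosing. Reporter mRNA quantified by RT-PCR and capillary electrophoresis; bidirectional fit against DMSO baseline.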

[3] = ATG_EGR_CIS: Attagene CIS-FACTORIAL HepG2 Assay for human Early Growth Response 1 (EGR1) (AID 2282938); conditions: HepG2 Attagene CIS-FACTORIAL EGR reporter mRNA; actives raise or lower the signal
Procedure, shortened: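 HepG2 cells transiently transfected with cis-element-driven multiplexed reporter units, dosed for 24 h. EGR1-element reporter mRNA quantified by RT-PCR, 6-FAM labelling, HpaI digestion and capillary electrophoresis; bidirectional fit versus DMSO.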

[4] = ATG_M_19_CIS: Attagene CIS-FACTORIAL HepG2 Assay for M19 Transcription Factor (Internal Marker) (AID 2282939); conditions: HepG2 Attagene CIS-FACTORIAL M19 internal marker reporter; actives raise or lower the signal
Procedure, shortened: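 Signals come from fluorescence of labelled reporter-specific PCR fragments resolved by capillary electrophoresis, following 24 h treatment of HepG2 cells transfected with cis-promoter reporter units; activity was fitted in both directions relative to DMSO.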

[5] = ATG_Ets_CIS: Attagene CIS-FACTORIAL HepG2 Assay for human Erythroblast Transformation Specific (ETS) (AID 2282941); conditions: HepG2 ETS cis-reporter transcription, actives raise or lower the signal
Procedure, shortened: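 HepG2 cells transiently transfected with cis-promoter reporter transcription units were dosed for 24 h; reporter mRNA was measured by RT-PCR, 6-FAM primer extension, HpaI digestion and capillary electrophoresis, with bidirectional fitting against DMSO baseline.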

[6] = biological target: Hepatocyte nuclear factor 3-beta (Homo sapiens) (UniProt Q9Y261); experiment: ATG_FoxA2_CIS: Attagene CIS-FACTORIAL HepG2 Assay for human Forkhead box A2 (FOXA2) (AID 2282942); conditions: HepG2 cis-reporter transcription factor activity, 24 h; actives raise or lower the signal
Sequence of Hepatocyte nuclear factor 3-beta (Homo sapiens) (Q9Y261 whole entry, looked up): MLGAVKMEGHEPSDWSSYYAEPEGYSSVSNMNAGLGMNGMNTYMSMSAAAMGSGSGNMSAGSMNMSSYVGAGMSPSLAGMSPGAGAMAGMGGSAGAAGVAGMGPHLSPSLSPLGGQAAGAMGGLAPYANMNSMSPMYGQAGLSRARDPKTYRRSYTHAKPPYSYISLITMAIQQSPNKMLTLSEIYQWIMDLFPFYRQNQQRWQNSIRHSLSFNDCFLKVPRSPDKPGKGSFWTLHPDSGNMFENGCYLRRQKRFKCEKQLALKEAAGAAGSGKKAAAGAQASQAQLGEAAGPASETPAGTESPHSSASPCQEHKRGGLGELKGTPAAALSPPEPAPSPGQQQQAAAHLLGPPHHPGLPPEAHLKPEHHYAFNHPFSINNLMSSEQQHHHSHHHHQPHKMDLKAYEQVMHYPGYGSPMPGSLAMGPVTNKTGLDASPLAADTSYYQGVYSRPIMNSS
Procedure, shortened: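 HepG2 transiently transfected with a multiplexed cis-promoter reporter library read endogenous FOXA2 activity. After 24 h compound exposure, reporter mRNA was quantified by RT-PCR, HpaI digestion and capillary electrophoresis. Bidirectional fit against DMSO.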

[7] = ATG_FoxO_CIS: Attagene CIS-FACTORIAL HepG2 Assay for human Forkhead box O (FoxO) (AID 2282943); conditions: HepG2 Attagene cis-reporter, FoxO element, mRNA; actives raise or lower the signal
Procedure, shortened: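 HepG2 cells transiently transfected with cis-element-driven reporter units report endogenous FoxO activity. After 24 h chemical exposure, reporter mRNA quantified by RT-PCR, fluorescent labeling, HpaI digestion and capillary electrophoresis; bidirectional fit versus DMSO.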

[8] = ATG_GATA_CIS: Attagene CIS-FACTORIAL HepG2 Assay for human GATA Binding Protein (AID 2282944); conditions: HepG2 GATA cis-element reporter, Attagene multiplex mRNA; actives raise or lower the signal
Procedure, shortened: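 After transfecting HepG2 cells with multiple cis-regulated reporter units, chemicals are dosed for 24 h; isolated RNA undergoes RT-PCR and fluorescent labeling before capillary electrophoresis, with activity expressed against DMSO.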

[9] = ATG_GLI_CIS: Attagene CIS-FACTORIAL HepG2 Assay for human Zinc Finger Protein GLI1 (AID 2282945); conditions: HepG2, Attagene cis-factorial reporter mRNA, GLI element; actives raise or lower the signal
Procedure, shortened: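 Transiently transfected HepG2 cells report endogenous transcription factor activity via cis-element-driven reporter units. After 24 h compound exposure, reporter mRNA was measured by RT-PCR with capillary electrophoresis; bidirectional fitting against DMSO baseline.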

[10] = ATG_GRE_CIS: Attagene CIS-FACTORIAL HepG2 Assay for human Glucocorticoid Response Elements (GRE) (AID 2282947); conditions: HepG2 GRE cis-reporter, Attagene multiplex mRNA; actives raise or lower the signal
Procedure, shortened: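 Endogenous transcription factor activity is read through cis-element reporter constructs transiently transfected into HepG2 cells. After 24 h treatment, labelled RT-PCR products are resolved by capillary electrophoresis; DMSO sets baseline for bidirectional curve fitting.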

[11] = ATG_M_32_CIS: Attagene CIS-FACTORIAL HepG2 Assay for M32 Transcription Factor (Internal Marker) (AID 2282949); conditions: HepG2 Attagene cis-factorial M32 reporter, mRNA; actives raise or lower the signal;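 further: background control marker of the multiplexed CIS panel rather than a real target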
Procedure, shortened: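 Following 24 h chemical exposure of HepG2 cells transiently expressing cis-promoter reporter constructs, reporter transcript levels were determined by RT-PCR with fluorescent labelling and capillary electrophoresis, then fitted bidirectionally against DMSO.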

[12] = ATG_M_06_CIS: Attagene CIS-FACTORIAL HepG2 Assay for M06 Transcription Factor (Internal Marker) (AID 2282950); conditions: HepG2 Attagene CIS-FACTORIAL M06 internal marker reporter; actives raise or lower the signal
Procedure, shortened: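 HepG2 liver cells, 24 h exposure. Reporter transcripts from transfected cis-element constructs quantified by RT-PCR/capillary electrophoresis fluorescence. Bidirectional curve fit against DMSO.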

[13] = biological target: Hypoxia-inducible factor 1-alpha (Homo sapiens) (UniProt Q16665); experiment: ATG_HIF1a_CIS: Attagene CIS-FACTORIAL HepG2 Assay for human Hypoxia Inducible Factor 1 (HIF1A) (AID 2282951); conditions: HepG2 Attagene cis-factorial HIF1a reporter transcription; actives raise or lower the signal
Sequence of Hypoxia-inducible factor 1-alpha (Homo sapiens) (Q16665 whole entry, looked up): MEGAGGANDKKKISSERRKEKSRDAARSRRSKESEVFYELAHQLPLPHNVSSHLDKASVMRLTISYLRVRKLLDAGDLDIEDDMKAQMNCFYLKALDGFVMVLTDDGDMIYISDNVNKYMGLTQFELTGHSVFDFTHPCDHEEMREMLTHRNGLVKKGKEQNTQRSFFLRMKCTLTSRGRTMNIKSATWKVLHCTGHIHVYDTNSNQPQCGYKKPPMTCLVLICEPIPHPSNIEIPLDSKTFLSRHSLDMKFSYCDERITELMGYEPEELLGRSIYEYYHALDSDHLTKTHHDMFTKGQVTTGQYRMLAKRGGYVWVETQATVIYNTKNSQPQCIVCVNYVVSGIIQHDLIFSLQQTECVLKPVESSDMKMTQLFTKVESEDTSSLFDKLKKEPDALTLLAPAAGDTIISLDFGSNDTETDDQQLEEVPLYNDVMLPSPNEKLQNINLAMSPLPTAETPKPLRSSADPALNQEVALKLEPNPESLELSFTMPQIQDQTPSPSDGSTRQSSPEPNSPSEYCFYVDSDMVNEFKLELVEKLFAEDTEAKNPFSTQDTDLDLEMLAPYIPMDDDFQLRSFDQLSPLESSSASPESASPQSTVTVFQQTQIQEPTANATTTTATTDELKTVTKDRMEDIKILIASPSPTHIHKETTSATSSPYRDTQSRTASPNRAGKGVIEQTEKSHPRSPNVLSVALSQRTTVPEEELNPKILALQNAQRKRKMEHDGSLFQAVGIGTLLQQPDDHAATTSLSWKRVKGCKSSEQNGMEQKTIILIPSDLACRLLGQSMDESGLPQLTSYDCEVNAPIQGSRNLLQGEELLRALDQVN
Procedure, shortened: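 HepG2 cells transiently transfected with multiple cis-regulated reporter transcription units measure endogenous transcription factor activity. After 24 h exposure, reporter mRNA is quantified by RT-PCR with 6-FAM labelling, HpaI digestion and capillary electrophoresis. Bidirectional fitting against DMSO.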

[14] = biological target: Hepatocyte nuclear factor 6 (Homo sapiens) (UniProt Q9UBC0); experiment: ATG_HNF6_CIS: Attagene CIS-FACTORIAL HepG2 Assay for human Hepatocyte Nuclear Factor 6 (HNF6) (AID 2282952); conditions: HepG2 Attagene cis-factorial HNF6 reporter transcription; actives raise or lower the signal
Sequence of Hepatocyte nuclear factor 6 (Homo sapiens) (Q9UBC0 whole entry, looked up): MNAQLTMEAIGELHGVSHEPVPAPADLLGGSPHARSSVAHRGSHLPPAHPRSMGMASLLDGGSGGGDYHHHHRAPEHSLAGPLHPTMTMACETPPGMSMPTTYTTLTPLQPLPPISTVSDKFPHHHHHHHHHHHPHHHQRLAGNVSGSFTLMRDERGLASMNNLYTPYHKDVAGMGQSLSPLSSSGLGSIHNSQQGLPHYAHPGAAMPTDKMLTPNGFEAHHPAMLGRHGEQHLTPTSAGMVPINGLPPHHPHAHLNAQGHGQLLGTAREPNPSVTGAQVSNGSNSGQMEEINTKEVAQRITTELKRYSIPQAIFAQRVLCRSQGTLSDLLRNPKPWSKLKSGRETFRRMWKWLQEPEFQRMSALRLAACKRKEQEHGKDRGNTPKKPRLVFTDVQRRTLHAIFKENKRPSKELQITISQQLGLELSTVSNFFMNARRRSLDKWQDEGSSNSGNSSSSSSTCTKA
Procedure, shortened: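 Transiently transfected HepG2 cells expressing cis-regulated reporter transcription units were exposed to chemical for 24 h in a 24-well format. Reporter transcript abundance was determined by fluorescence capillary electrophoresis.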

[15] = biological target: Heat shock factor protein 1 (Homo sapiens) (UniProt Q00613); experiment: ATG_HSE_CIS: Attagene CIS-FACTORIAL HepG2 Assay for human Heat Shock Transcription Factor 1 (HSE) (AID 2282953); conditions: HepG2 HSE cis-reporter, Attagene RNA transcription; actives raise or lower the signal
Sequence of Heat shock factor protein 1 (Homo sapiens) (Q00613 whole entry, looked up, the tested form may be a part): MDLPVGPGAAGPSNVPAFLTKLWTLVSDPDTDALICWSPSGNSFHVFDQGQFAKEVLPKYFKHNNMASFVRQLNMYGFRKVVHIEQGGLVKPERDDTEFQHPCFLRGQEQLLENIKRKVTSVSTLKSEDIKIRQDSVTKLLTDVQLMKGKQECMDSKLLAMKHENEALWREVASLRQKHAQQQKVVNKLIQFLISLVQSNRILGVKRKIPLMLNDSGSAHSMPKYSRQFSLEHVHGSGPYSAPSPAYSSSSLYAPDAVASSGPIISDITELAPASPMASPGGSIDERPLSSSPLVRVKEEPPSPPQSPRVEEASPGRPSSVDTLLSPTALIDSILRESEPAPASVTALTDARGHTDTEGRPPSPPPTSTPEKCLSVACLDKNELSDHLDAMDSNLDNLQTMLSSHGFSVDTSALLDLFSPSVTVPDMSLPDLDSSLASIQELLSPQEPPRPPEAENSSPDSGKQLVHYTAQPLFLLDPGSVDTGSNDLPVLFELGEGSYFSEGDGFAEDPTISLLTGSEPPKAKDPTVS
Procedure, shortened: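 Endogenous transcription factor activity captured via cis-promoter reporter units transfected into HepG2; treatment lasted 24 h. Fluorescence intensity of reporter fragments analysed with bidirectional curve fitting, DMSO baseline.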

[16] = ATG_MRE_CIS: Attagene CIS-FACTORIAL HepG2 Assay for human Metal Responsive Element (MRE) (AID 2282954); conditions: HepG2 MRE cis-reporter transcription, Attagene multiplex; actives raise or lower the signal
Procedure, shortened: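 Fluorescent reporter fragments separated by capillary electrophoresis give mRNA induction for the MRE unit after 24 h treatment of transfected HepG2 cells. Endogenous transcription-factor activity is read; DMSO serves as negative control and baseline.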

[17] = ATG_ERE_CIS: Attagene CIS-FACTORIAL HepG2 Assay for Estrogen Response Element (ERE) (AID 2282940); conditions: HepG2 ERE cis-reporter, Attagene RNA transcript; actives raise or lower the signal
Procedure, shortened: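 Fluorescence of capillary-separated, FAM-labelled reporter cDNA fragments indicates reporter mRNA levels in HepG2 cells exposed to chemicals for 24 h. Transient transfection with cis-regulated units; data fitted in both directions against DMSO.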

[18] = ATG_ISRE_CIS: Attagene CIS-FACTORIAL HepG2 Assay for human Interferon Regulatory Factor 1 (IRF1) binding to an Interferon-Stimulated Response Element (ISRE) (AID 2282948); conditions: HepG2 ISRE cis-reporter (Attagene), mRNA transcription readout; actives raise or lower the signal
Procedure, shortened: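 HepG2 cells transiently transfected with multiplexed cis-promoter reporter units; after 24 h compound exposure, reporter mRNA quantified by RT-PCR, FAM labelling, HpaI digestion and capillary electrophoresis. Bidirectional fit versus DMSO baseline.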

Measured: AC50

CCCO[Si](OCCC)(OCCC)OCCC
active: [1] 100 µM
not listed: [17] | [18]
inactive: all other assays above

CC(O)CN (configuration not stated)
not listed: [13] | [15]
inactive: all other assays above

O=S(=O)(O)CCCN1CCOCC1
not listed: [15]
inactive: all other assays above

CCCCOCCOCCOCCO
not listed: [3] | [10]
inactive: all other assays above

CC(=O)c1cccnc1
not listed: [4] | [15]
inactive: all other assays above

CC(C)(C)c1ccc(S)cc1
not listed: [13] | [18]
inactive: all other assays above

O=C(c1ccc(OCCN2CCCCC2)cc1)c1c(-c2ccc(O)cc2)sc2cc(O)ccc12
inactive: [1] | [2] | [4] | [5] | [6] | [7] | [8] | [9] | [10] | [18] | [11] | [14] | [15]
active: [4] 11.3 µM and 11.1 µM | [5] 13.6 µM and 17 µM | [9] 11.1 µM and 15.2 µM | [10] 20.2 µM | [18] 11.1 µM and 17 µM and 14.8 µM | [14] 11.1 µM and 21.4 µM | [15] 17.2 µM and 17.7 µM and 19.8 µM

COC(=O)c1ccc(C(=O)OC)cc1
not listed: [10] | [15] | [18]
inactive: all other assays above
